Laboratory results published in the supplement of paper PMC6555819.

Assays:
Test in all cases: PBM binding z-score (relative to random genomic background probes); higher = stronger binding; sequences stand for … in GC…GCGATTGACAGCGTAGAATGAAGG
[1] = system: PPARg:RXRa DBDmut IVT, anti-RXR (DBD mutation: RXRa K156A/R161A, NR concentration 270 nM, RXRa partner concentration 90 nM)
Summary of the method: (§1)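 Scanned fluorescence from custom Agilent 4×180K protein-binding microarrays was regression-normalized. Binding z-scores use random background probes as reference. Ligand-free nuclear receptor dimers were incubated on the arrays for 1 h and detected with antibodies against each partner (one per run).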

[2] = system: PPARg:RXRa IVT, anti-PPARg (NR concentration 270 nM, RXRa partner concentration 90 nM)
Summary of the method: as §1

[3] = system: PPARg DBDmut:RXRa IVT, anti-PPARg (DBD mutation: PPARg1 K132A/R137A, NR concentration 270 nM, RXRa partner concentration 90 nM)
Summary of the method: as §1

[4] = system: PPARg DBDmut IVT, anti-PPARg (DBD mutation: PPARg1 K132A/R137A, NR concentration 270 nM)
Summary of the method: as §1

[5] = system: PPARg homodimer (NR concentration 180 nM)
Summary of the method: as §1

[6] = system: PXR:RXRa (NR concentration 270 nM, RXRa partner concentration 90 nM)
Summary of the method: as §1

[7] = system: PXR homodimer (NR concentration 270 nM)
Summary of the method: as §1

[8] = system: RARa:RXR (NR concentration 270 nM, RXRa partner concentration 90 nM)
Summary of the method: as §1

[9] = system: RARa homodimer (NR concentration 270 nM)
Summary of the method: as §1

[10] = system: RARb:RXRa (NR concentration 270 nM, RXRa partner concentration 90 nM)
Summary of the method: as §1

| Sequence | PBM binding z-score [1] | PBM binding z-score [2] | PBM binding z-score [3] | PBM binding z-score [4] | PBM binding z-score [5] | PBM binding z-score [6] | PBM binding z-score [7] | PBM binding z-score [8] | PBM binding z-score [9] | PBM binding z-score [10] |
| --- | --- | --- | --- | --- | --- | --- | --- | --- | --- | --- |
| CCTCGGAGGACAGAAGGACAGAGCTGTCCGCTTT | -0.418 | -0.913 | -0.956 | -1.82 | -0.605 | -0.689 | -0.621 | -0.66 | -0.614 | 0.716 |
| GCAGACAGGTGAAACGGAGGTAACTCAGGGTGGC | 1.09 | 0.463 | -0.413 | -1.08 | -0.308 | 0.0496 | -0.337 | 0.668 | -0.627 | 0.729 |
| CCTATTAGTTGACCATGAGGGCAACCGAAGCTCG | 0.64 | 0.77 | 0.542 | 0.384 | 1.98 | 1.48 | 1.48 | 1.37 | 1.39 | 1.52 |
| CAAGCTAGGTCACAGAGGTCAAAGTCCGTGCGTA | 5.16 | 5.87 | 0.564 | 0.34 | 6.23 | 6.96 | 12.1 | 8.03 | 2.55 | 5.47 |
| TCTAGTTGTTCAAAGGTCACACACTCGAAATGCG | 2.71 | 4.64 | 1.27 | 1.68 | 4.16 | 5.49 | 1.93 | 5.89 | 4.19 | 5 |
| CGTCCAAGGTCAATGCTAGGTCAGCGAAAGCATT | 3.48 | 4.11 | 0.86 | 0.428 | 7.14 | 4.98 | 1.31 | 6.26 | 1.36 | 5.17 |
| TCTCGGAGAACACGAAGGTCAGAGCTTTCCAGAG | 1.08 | 0.106 | -2.09 | -1.27 | 0.419 | 1.29 | -0.535 | 1.67 | -0.665 | 2.49 |
| CAAACTAGGTCACCGGAGGGTCAAAGTCCGCATG | 8.31 | 8.77 | 2.75 | 0.546 | 4.78 | 5.16 | 0.605 | 6.42 | 1.73 | 4.89 |
| GCGACTGGGGCATCAACAGGTTACCATAACTTAA | 3.85 | 3.26 | 0.132 | -0.496 | 0.784 | 0.139 | -0.425 | 0.551 | -0.516 | 0.911 |
| CCTGCTAGCTCAATGGTCAGCTAAAGCAGCTCGC | -0.172 | -0.705 | -1.42 | -1.42 | -0.534 | -0.568 | -0.761 | -0.44 | -0.89 | 0.0479 |
| GTTATTAGTTGAAAGGGCAACCGAATGATTCTCG | 1.31 | 1.82 | 1.34 | 1.6 | 3.38 | 1.26 | 1.4 | 1.87 | 3.11 | 2.55 |
| CGTTACGGGTCAAGGTTATAGCACGGGTGGTACG | 2.15 | 3.69 | 0.343 | -0.183 | 1.78 | 3.44 | 0.111 | 3.92 | 0.367 | 4.29 |
| CCGACTGGGGCAGAAAGGTCACCATACCATCCGG | 1.91 | 3.29 | -0.398 | -0.64 | 4.46 | 5.07 | 0.611 | 6.06 | 2.92 | 4.39 |
| TCTTGTACATCAATAGAGGTTAAGAAAGTGCGCT | 1.8 | 1.66 | 1.53 | 1.13 | 0.454 | 2.94 | 0.485 | 1.98 | 0.123 | 1.08 |
| ACAGACAGGTGATGAAGGTACCTCAGGCTATCAT | -0.0914 | 0.0194 | 0.29 | 0.042 | -0.0635 | -0.279 | 0.235 | 0.00944 | -0.363 | -0.00921 |
| AATACAGGGTCATCGTGGGCCAGAGTACGCACAG | 2.57 | 4.37 | 0.764 | 1.07 | 2.16 | 4.59 | 0.368 | 4.92 | 0.514 | 4.36 |
| ACAACGAGGGCAATGAGTTGATAGCACGGGTGGC | 2.73 | 2.02 | 0.439 | 0.354 | 0.382 | 1.76 | 4.64 | 0.401 | -0.285 | 2.15 |
| CCCACTGGGCCATCAGGTCATTGATATCAACGTT | 3.84 | 5.07 | 0.243 | 0.0844 | 2.19 | 1.57 | 0.893 | 1.95 | 0.424 | 2.04 |
| CCTAGTTGGTAAAGGTCACACACGCTATAGGTAC | 1.96 | 4.31 | 1.8 | 2.57 | 5.56 | 5.79 | 2.18 | 6.31 | 3.99 | 5.22 |
| CCTTACGGGTCACTCACAGGTTATAGCATTTGGA | 3.1 | 3.43 | 0.37 | 0.401 | 3.21 | 3.56 | 0.559 | 4.46 | 1.29 | 3.77 |
| ACTAGCAGGCCAAGGGTCACTCATGATTAGTCCG | 1.25 | 3.63 | 0.294 | -0.197 | 2.62 | 3 | -0.0152 | 4.04 | 0.642 | 3.41 |
| TCTATTAGTTGATTAGGGCAATCGAAACAGCGGA | 2.23 | 1.29 | 0.785 | 0.869 | 1.1 | 0.568 | 0.192 | 0.781 | 1.56 | 0.778 |
| TCAGACAAGTGAAGGTAACTCAGGTACGCAGTCG | 2.07 | 0.111 | 0.0158 | -0.174 | -0.105 | 0.509 | -0.105 | 0.807 | -0.0772 | 0.197 |
| GGAACGAGGGCATTGGAGTTGATAGCATGGCGAT | 3.13 | 1.96 | -0.193 | -0.133 | 0.272 | 2.48 | 0.836 | 0.409 | -0.598 | 1.72 |
| GCTGCTAGGTCAACTGACGGTCAGCTAAAGCTCG | 5.14 | 4.49 | 0.437 | -0.0795 | 4.42 | 2.08 | -0.874 | 4.58 | 1.05 | 4.56 |
